# Active and inactive are the calls of the source.
# How the values were obtained:
# [1] = test system: PRMT1 (protein arginine N-methyltransferase 1); assay: small molecules binding arginine methyltransferase PRMT1 – biochemical, small-molecule microarray, 635 nm fluorescence, primary screen (AID 1088); conditions: higher = more signal;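 note: binding of Prmt1 protein to compounds spotted on small-molecule microarray slides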
# [2] = growth effects on S. cerevisiae YJM789 – YJM789 clinical isolate, OD600, 24 h, basal, primary screen (AID 1089); conditions: higher = more signal, called active from +8 up or from −8 down;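 note: growth of clinical yeast isolate S. cerevisiae YJM 789 seeded 1000 cells per well; test concentration not given here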
# [3] = S. pombe growth modifiers, basal conditions – strain 972, OD600, 24 h, no modulator, primary screen (AID 1090);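 note: basal condition with compound alone and no growth modifier present; test concentration not given here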; conditions: S. pombe 972 growth, higher = more signal, called active from +8 up or from −8 down
# [4] = budding yeast growth modifiers under rapamycin – strain BY4716, OD600, 96 h, primary screen (AID 1091); note: test concentration not given here; conditions: S. cerevisiae BY4716 + rapamycin, higher = more signal, called active from +8 up or from −8 down
# [5] = biological target: Torsin-1A-interacting protein 2 (Homo sapiens) (UniProt Q8NFQ8); assay: small molecules binding lysate-expressed LULL1 – cell lysate, human LULL1 lysate, 635/667 nm fluorescence, primary screen (AID 1092); conditions: small-molecule microarray, hLULL1 lysate binding, 635 nm fluorescence; higher = more signal;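 note: probe is lysate of COS7 cells overexpressing human LULL1; score merges per-feature 667 nm fluorescence with signal-to-noise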
# Chain of Torsin-1A-interacting protein 2 (Homo sapiens) (Q8NFQ8 whole entry, looked up): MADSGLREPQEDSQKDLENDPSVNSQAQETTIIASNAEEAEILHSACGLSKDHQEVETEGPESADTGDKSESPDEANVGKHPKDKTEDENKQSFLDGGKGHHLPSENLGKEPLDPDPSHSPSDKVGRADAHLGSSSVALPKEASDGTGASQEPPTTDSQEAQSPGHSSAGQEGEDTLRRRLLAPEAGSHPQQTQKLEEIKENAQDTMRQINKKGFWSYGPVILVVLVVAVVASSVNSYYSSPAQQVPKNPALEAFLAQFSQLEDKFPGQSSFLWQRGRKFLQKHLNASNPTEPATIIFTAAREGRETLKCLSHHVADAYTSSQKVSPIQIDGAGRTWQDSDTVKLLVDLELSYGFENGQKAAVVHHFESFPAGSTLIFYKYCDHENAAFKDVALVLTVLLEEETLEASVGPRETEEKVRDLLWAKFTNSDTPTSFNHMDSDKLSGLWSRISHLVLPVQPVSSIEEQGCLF
# [6] = optical density change of DRC41 E. coli – strain DRC41, OD650, 24 h, E. coli filamentation project, primary screen (AID 1093);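 note: MC1000 strain lacking acrAB efflux and sulA so SOS filamentation is blocked; test concentration not given here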; conditions: E. coli DRC41 growth, higher = more signal, called active from +8 up or from −8 down
# [7] = probe aLefty2 binding to arrayed compounds – biochemical, biotinylated probe, 635/667 nm fluorescence, primary screen (AID 1094); conditions: small-molecule microarray, higher = more signal;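 note: score merges spot fluorescence near 667 nm with spot signal-to-noise ratio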
# [8] = test system: Noggin (protein binding on small-molecule microarray); assay: small molecules binding Noggin protein – biochemical, 635/667 nm fluorescence, primary screen (AID 1095); conditions: 635 nm fluorescence, higher = more signal;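 note: score merges 667 nm feature fluorescence with signal to noise over triplicate slides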
# [9] = biological target: Neurogenic locus notch homolog protein 3 (Homo sapiens) (UniProt Q9UM47); assay: small molecules binding NOTCH3 protein – biochemical, 635/667 nm fluorescence, primary screen (AID 1096); conditions: small-molecule microarray, 635 nm fluorescence, higher = more signal
# Chain of Neurogenic locus notch homolog protein 3 (Homo sapiens) (Q9UM47 whole entry, looked up): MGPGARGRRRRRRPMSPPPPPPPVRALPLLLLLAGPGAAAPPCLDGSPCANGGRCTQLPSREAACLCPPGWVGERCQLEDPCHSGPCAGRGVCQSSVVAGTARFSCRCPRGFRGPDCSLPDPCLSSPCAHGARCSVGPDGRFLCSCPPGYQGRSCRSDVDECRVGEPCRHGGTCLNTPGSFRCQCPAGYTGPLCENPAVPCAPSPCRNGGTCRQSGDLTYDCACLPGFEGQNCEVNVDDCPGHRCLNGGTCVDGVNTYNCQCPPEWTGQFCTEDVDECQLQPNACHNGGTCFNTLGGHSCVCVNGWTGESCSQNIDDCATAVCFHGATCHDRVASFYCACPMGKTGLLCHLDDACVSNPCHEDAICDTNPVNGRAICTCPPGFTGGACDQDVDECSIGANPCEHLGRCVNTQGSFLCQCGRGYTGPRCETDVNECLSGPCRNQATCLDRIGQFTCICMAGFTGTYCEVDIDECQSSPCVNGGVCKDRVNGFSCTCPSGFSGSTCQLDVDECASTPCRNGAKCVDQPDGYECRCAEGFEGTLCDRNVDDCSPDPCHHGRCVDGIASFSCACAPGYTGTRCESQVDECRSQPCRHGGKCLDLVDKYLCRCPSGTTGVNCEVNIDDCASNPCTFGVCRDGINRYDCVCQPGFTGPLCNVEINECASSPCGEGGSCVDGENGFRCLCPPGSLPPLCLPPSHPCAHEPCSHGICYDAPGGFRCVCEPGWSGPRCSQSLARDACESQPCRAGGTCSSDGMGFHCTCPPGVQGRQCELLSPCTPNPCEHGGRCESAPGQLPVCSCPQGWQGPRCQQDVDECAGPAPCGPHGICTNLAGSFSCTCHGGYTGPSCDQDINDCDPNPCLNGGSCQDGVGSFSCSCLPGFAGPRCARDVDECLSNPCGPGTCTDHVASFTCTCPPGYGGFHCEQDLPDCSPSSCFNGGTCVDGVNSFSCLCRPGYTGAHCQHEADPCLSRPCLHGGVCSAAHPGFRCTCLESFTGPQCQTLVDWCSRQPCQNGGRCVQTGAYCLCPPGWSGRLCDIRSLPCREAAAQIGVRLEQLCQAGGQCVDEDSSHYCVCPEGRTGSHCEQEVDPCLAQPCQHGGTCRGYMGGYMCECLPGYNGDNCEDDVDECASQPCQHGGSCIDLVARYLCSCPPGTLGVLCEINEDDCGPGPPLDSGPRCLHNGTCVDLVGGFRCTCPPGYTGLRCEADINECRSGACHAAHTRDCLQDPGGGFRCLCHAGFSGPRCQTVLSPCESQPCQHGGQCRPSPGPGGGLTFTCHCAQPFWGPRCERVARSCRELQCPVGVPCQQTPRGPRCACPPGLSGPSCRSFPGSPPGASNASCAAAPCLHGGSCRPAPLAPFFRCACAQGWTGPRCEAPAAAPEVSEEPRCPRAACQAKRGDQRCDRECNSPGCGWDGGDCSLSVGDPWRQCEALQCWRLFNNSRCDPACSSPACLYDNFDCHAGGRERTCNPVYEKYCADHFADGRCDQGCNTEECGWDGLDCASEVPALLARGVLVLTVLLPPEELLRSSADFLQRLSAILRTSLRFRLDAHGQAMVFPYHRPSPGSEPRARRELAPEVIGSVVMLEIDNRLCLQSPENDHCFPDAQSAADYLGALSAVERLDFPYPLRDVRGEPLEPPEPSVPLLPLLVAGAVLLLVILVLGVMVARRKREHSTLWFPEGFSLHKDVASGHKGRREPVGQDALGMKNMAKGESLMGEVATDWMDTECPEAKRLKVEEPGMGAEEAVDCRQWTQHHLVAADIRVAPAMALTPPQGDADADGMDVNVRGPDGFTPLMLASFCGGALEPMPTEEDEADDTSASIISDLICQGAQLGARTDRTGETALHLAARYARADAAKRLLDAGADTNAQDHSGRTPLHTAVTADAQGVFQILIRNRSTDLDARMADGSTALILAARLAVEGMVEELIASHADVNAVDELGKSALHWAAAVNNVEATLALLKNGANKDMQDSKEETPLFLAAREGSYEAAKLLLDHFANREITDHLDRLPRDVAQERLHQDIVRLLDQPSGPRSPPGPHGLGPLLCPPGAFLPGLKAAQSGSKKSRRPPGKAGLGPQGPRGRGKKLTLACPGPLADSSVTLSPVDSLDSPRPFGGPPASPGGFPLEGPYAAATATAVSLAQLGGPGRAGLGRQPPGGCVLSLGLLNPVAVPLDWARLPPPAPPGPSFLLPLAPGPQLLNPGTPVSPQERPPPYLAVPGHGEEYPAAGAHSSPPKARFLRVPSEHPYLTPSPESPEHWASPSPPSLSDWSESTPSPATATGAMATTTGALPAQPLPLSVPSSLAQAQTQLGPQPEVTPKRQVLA
# [10] = probe aEGFR binding to arrayed compounds – biochemical, biotinylated probe, 635/667 nm fluorescence, primary screen (AID 1097); conditions: small-molecule microarray, higher = more signal;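 note: probe is a biotinylated anti-EGFR antibody binding compounds printed on slides; score combines fluorescence near 667 nm and signal to noise of each spot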
SMILES,composite z-score [1],z-score [2],z-score [3],z-score [4],composite z-score [5],z-score [6],composite z-score [7],composite z-score [8],composite z-score [9],composite z-score [10]
C=CC[C@]1(C(=O)NCCCOC)N=C(c2ccc(OCCCO)cc2)O[C@H]1c1ccccc1CN=[N+]=[N-],1.13,-1.5 (inactive),0.998 (inactive),-1.71 (inactive),3.15,-0.483 (inactive),0.248,0.102,0.854,0.286
CC(C)C(O)C1C=CC2C(=O)NC(=O)C2N1Nc1ccc(Cl)cc1Cl (stereo not given),0.119,0.376 (inactive),-0.843 (inactive),1.5 (inactive),3.18,-0.805 (inactive),0.112,-0.463,0.0316,-0.122
N#Cc1ccc(NN2C(C(O)C(c3ccccc3)c3ccccc3)C=CC3C(=O)N(c4ccccc4)C(=O)C32)cc1 (stereo not given),1.07,0.43 (inactive),1.25 (inactive),5.53 (inactive),3.58,-0.0873 (inactive),0.167,0.297,1.01,0.0981
CC(C)OC(=O)C=C1C[C@@H](c2ccccn2)O[C@@H](c2ccccn2)O1,0.875,-0.0723 (inactive),0.228 (inactive),-1.36 (inactive),0.0473,0.0183 (inactive),-0.224,1.25,0.0527,0.0494
CC(C)C[C@@H]1NC(=O)[C@@H]2C[C@H](C(=O)O)[C@H](c3cccc(OCCO)c3)N2C1=O,0.64,-0.19 (inactive),-0.734 (inactive),-0.56 (inactive),1.89,1.06 (inactive),-0.173,-0.0135,-0.155,-0.229
COC(=O)[C@@]1(Cc2ccccc2)N=C(c2ccc(OCCCO)cc2)O[C@H]1c1ccccc1,1.31,-0.774 (inactive),-1.99 (inactive),3.21 (inactive),2.05,1.55 (inactive),0.116,0.0302,0.107,-0.123
COc1ccc([Si](C)(C)[C@H]2[C@H](CC(=O)N3Cc4ccccc4C[C@H]3CO)O[C@@]3(C(=O)N(Cc4cccc(N5CCC5=O)c4)c4ccccc43)[C@@H]2C)cc1,1.57,-0.441 (inactive),0.716 (inactive),1.98 (inactive),2.26,0.192 (inactive),-0.12,0.914,1.06,0.0478
C=CC1(C(=O)OC)CC=C(C(=O)OC)CC1 (stereo not given),0.911,-1.64 (inactive),0.358 (inactive),-0.624 (inactive),0.531,-0.487 (inactive),-0.0449,0.533,0.57,0.0413
CCOC(=O)C[C@H]1[C@H](OC(=O)c2ccc(C(=O)c3ccccc3)cc2)[C@@H](NC(=O)c2ccc3ccccc3n2)c2cc(OCCCO)ccc2N1C(=O)c1ccccc1,1.23,-0.658 (inactive),0.103 (inactive),-0.291 (inactive),1.94,-1.16 (inactive),-0.025,0.552,0.99,0.0864
NC(=O)[C@@H]1[C@H]2C(=O)O[C@H](c3ccccc3)[C@H](c3ccccc3)N2[C@H](c2ccc(O)cc2)[C@@]12C(=O)Nc1ccccc12,1.41,0.0549 (inactive),-1.41 (inactive),0.386 (inactive),3.53,1.11 (inactive),-0.107,-0.952,0.118,-0.289
CN(C)CCCC[C@@H]1NC(=O)[C@H]2C[C@@H](C(=O)NCCCCCCN)[C@@H](c3ccc(O)cc3)N2C1=O,1.57,0.307 (inactive),-0.235 (inactive),-0.447 (inactive),3.08,0.278 (inactive),1.14,1.84,1.15,0.566
O=C1O[C@H](c2ccccc2)[C@H](c2ccccc2)N2[C@H]1[C@@H](C(=O)N1CCCCCCC1)[C@]1(C(=O)Nc3ccc(C#CCCO)cc31)[C@H]2c1ccccc1OCCO,1.55,2.09 (inactive),-13.6 (active),4.15 (inactive),5.15,0.689 (inactive),1.96,2.41,1.01,1.34
C=C(CCCC)/C(=C/C[C@H](OC(=O)c1ccncc1)c1ccccc1OCCO)c1cnc2ccccc2c1,1.55,-1.73 (inactive),-1.14 (inactive),3.47 (inactive),1.34,-0.0552 (inactive),-0.217,1.27,1.13,-0.111
CO[C@H]1O[C@H](CO)[C@@H](OC(=O)Nc2ccc(C(F)(F)F)cc2)[C@H](OC(=O)Nc2ccc3c(c2)OCO3)[C@@H]1OC(=O)Nc1ccc2c(c1)OCO2,1.54,2.76 (inactive),0.942 (inactive),10 (active),3.11,2.24 (inactive),-0.0021,0.476,1.08,0.0869
C=C(C)[C@@H]1CC=C(C(O)C2C=CC3C(=O)N(c4ccccc4)C(=O)C3N2Nc2ccccc2)CC1 (stereo not given in full),1.55,0.0118 (inactive),0.0527 (inactive),0.0587 (inactive),3.32,-0.784 (inactive),0.467,0.302,1.05,0.34
O=C1C[C@@](C(=O)NCCN2CCOCC2)(c2ccc([N+](=O)[O-])cc2)[C@@H](c2ccc(CO)cc2)N1CC12CC3CC(CC(C3)C1)C2,1.53,-1.41 (inactive),-17.2 (active),-1.37 (inactive),3.31,-2.26 (inactive),0.0211,1.4,1.09,0.0778
C=C(CC1([C@@H](NP(=O)(c2ccccc2)c2ccccc2)[C@H]2C[C@@H]2CCCC)CC1)c1ccccc1,0.759,-0.254 (inactive),0.204 (inactive),3.83 (inactive),2.53,-0.357 (inactive),0.153,-0.591,0.418,-0.0844
Cc1ccc([C@@H]2C[C@@H](Sc3ccccc3)[C@H](C(=O)O)CN2S(=O)(=O)c2ccc(C)cc2)cc1,1.54,-0.337 (inactive),0.565 (inactive),-0.787 (inactive),3.53,-0.773 (inactive),0.141,0.339,1.08,0.0082
CCCC[C@H]1OB(O)C[C@H]2C1=C(COC)Cn1c(=O)n(-c3ccccc3)c(=O)n12,0.601,0.461 (inactive),0.19 (inactive),-0.386 (inactive),0.814,0.498 (inactive),-0.208,0.0562,0.121,-0.137
O=C(NCCN1CCOCC1)[C@@H]1c2ccccc2C(=O)N(C2CCCCC2)[C@H]1c1ccc(CO)cc1,0.403,-0.166 (inactive),-0.556 (inactive),0.0989 (inactive),2.35,-0.0985 (inactive),-0.0042,-0.562,-0.565,-0.2
NCCCCCCNC(=O)[C@@H]1C[C@@H]2C(=O)NCC(=O)N2[C@@H]1c1ccc(O)cc1,1.56,0.0703 (inactive),0.467 (inactive),-0.129 (inactive),1.01,1.1 (inactive),-0.0324,1.58,1.07,-0.0409
C#C[C@H](O[Si](C#Cc1ccc(Oc2ccccc2)cc1)(C(C)C)C(C)C)c1ccccc1,1.23,-0.824 (inactive),-19.1 (active),-0.42 (inactive),1.02,-0.547 (inactive),-0.0666,0.531,0.185,-0.0286
CCc1cccc(NC(=O)O[C@H]2[C@H](OC(=O)Nc3ccccc3-c3ccccc3)[C@@H](OC(=O)Nc3ccccc3-c3ccccc3)[C@@H](OC)O[C@@H]2CO)c1,1.53,0.182 (inactive),1.42 (inactive),-2.51 (inactive),3.43,-1.31 (inactive),0.126,0.666,1.07,0.0506
O=C(CS)NCCCCCCNC(=O)[C@@H]1C[C@@H]2C(=O)NCC(=O)N2[C@@H]1c1cccc(OCCO)c1,1.01,0.309 (inactive),0.156 (inactive),0.616 (inactive),3.09,0.456 (inactive),-0.327,-0.07,0.188,-0.0662
CC(C)c1ccc(NN2C(C(O)c3ccc(B(O)O)cc3)C=CC3C(=O)N(c4ccccc4)C(=O)C32)cc1 (stereo not given),0.815,0.0686 (inactive),-4.4 (inactive),0.617 (inactive),2.99,-0.41 (inactive),0.413,-0.266,1.11,-0.0179
COc1cc(C(O)C2C=CC3C(=O)NC(=O)C3N2Nc2ccccn2)cc(OC)c1OC (stereo not given),1.06,0.175 (inactive),1.15 (inactive),0.42 (inactive),3.09,-1.19 (inactive),0.0624,0.0228,0.158,0.0954
COC(=O)[C@H](Cc1ccccc1)N[C@@H](/C=C/C1CC1)[C@H](O)Cc1ccccc1,0.136,-0.701 (inactive),-7.84 (inactive),-0.581 (inactive),0.521,-0.296 (inactive),-0.127,-0.327,-0.505,-0.218
O=C(N1CCCCC1)[C@]1(Cc2ccccc2)N=C(c2ccc(OCCCO)cc2)O[C@@H]1c1ccccc1,1.28,-0.425 (inactive),-1.52 (inactive),3.64 (inactive),2.84,-0.331 (inactive),0.18,-0.281,0.586,0.303
O=C1NC(=O)C2C1C=CC(C(O)c1cccs1)N2Nc1ccc(Cl)cc1Cl (stereo not given),0.407,1.01 (inactive),0.186 (inactive),1.74 (inactive),2.37,-0.0056 (inactive),-0.0333,-0.394,-0.23,-0.0476

# Reference: PubChem BioAssay
